From PubChem
CHX counter – affects cycloheximide protein synthesis inhibition readout, counter-screen. actives 12% (n = 300,000). cell reporter, cycloheximide protein synthesis inhibition counterscreen. max response, %; in the data active = max response mostly above about 13%, no sharp cut-off; inactive = mostly below about 14%; also: read at 38.3 µM for the half of the compounds with a filed dose; 0% is about no effect
Lassa entry inh – inhibitors of Lassa virus binding or cell entry | AID 540256 | actives 1.2% (n = 300,000) | Lassa virus pseudotype entry inhibition, cell reporter | Potency, µM (highest dose often 37.9 µM), for the others: top-dose activity change, negative = inhibition, most hits filed as inhibitors; calls by dose curve; tested in HEK293 cells; also: potency is read from the fitted curve at half-maximal effect; % is scaled to controls: 0 for no effect and ±100 for the full control effect; nearly all actives have a fitted effect of over 50% in size
Shiga inhibitor – blocks Shiga toxin action in Vero cells; Vero cells, Shiga toxin protein synthesis inhibition reporter; inhibition, % at 38.7 µM; actives 9.2% (n = 290,000); in the data active = inhibition mostly above about 28%, no sharp cut-off; inactive = mostly below about 43%; also: 0% is about no effect
Vaccinia mCherry – inhibitors of vaccinia virus infection (mCherry reporter signal); actives 0.63% (n = 310,000); Potency, µM (doses to about 36.5 µM), for inactives: top-dose activity change, negative = inhibition, usual class: inhibitors; Vaccinia virus mCherry reporter infection, fluorescence; calls by dose curve; tested in A549 cells; also: potency is read from the fitted curve at half-maximal effect; % is scaled to controls: 0 for no effect and ±100 for the full control effect; nearly all actives have a fitted effect of over 35% in size
MARV entry inh – blocks Marburg virus binding to or entry into cells. Marburg virus pseudotyped entry inhibition, cell reporter. Potency, µM (doses to about 37.8 µM), without a hit: top-dose activity change, negative = inhibition, hits mostly inhibitors. actives 1.8% (n = 300,000). AID 540276; calls by dose curve; tested in HEK293 cells; also: potency is read from the fitted curve at half-maximal effect; % is scaled to controls: 0 for no effect and ±100 for the full control effect
Vaccinia Venus – vaccinia inhibition (Venus reporter); Vaccinia virus Venus reporter expression, fluorescence; Potency, µM (doses to about 36.5 µM), for the others: at the highest dose activity change, negative = inhibition, most hits filed as inhibitors; actives 0.46% (n = 330,000); calls by dose curve; tested in A549 cells; also: potency is read from the fitted curve at half-maximal effect; % is scaled to controls: 0 for no effect and ±100 for the full control effect; nearly all actives have a fitted effect of over 30% in size
* = called active by the depositor; i = inactive; ? = inconclusive; / = no result shown; + = active, no number; [ ] = dose if it differs, or a comment. The sample as a whole holds a higher share of hits than the screen did.

SMILES	CHX counter	Lassa entry inh	Shiga inhibitor	Vaccinia mCherry	MARV entry inh	Vaccinia Venus
S=C(NCc1ccco1)Nc1ccc(Cl)cc1Cl	21.6*	-1.2%	+	-17.6%	6.2%	-8.8%
O=C(Nc1nnc(C2CC2)s1)C1Cc2ccccc2CN1S(=O)(=O)c1ccccc1F (centres undefined)	41.3*	-38.6%	76.3	i	7.4%	-20.4%
Cc1ccc2c(CN(C)Cc3cccc(F)c3)cc(=O)oc2c1	29.7*	/	87.7*	/	/	/
CC(=O)c1ccc(NC(=O)CSc2nccn2CCc2ccccc2)cc1	33.0*	?	87.9*	-21.5%	-19.9%	-16.1%
O=C(NCC1CCCCC1)c1cc(Br)ccc1Cl	-2.7	-11.1%	31.1	i	-3.3%[46.1 µM]	-26.5%
N#Cc1ccc(COc2cccc3cccnc23)cc1	24.9*	1.3%	35.7*	-24.0%	17.9%[46.1 µM]	-23.6%
Cc1ccc(-n2nc(CO)c(C(=O)NCCO)n2)cc1	/	4.7%[46.1 µM]	/	-9.2%	16.1%[46.1 µM]	-8.7%
COc1ccc(CCNC(=O)c2cccc([N+](=O)[O-])c2)cc1OC	/	3.8%[46.1 µM]	/	i	?	0.0%
C[S@@](=O)CCCCN=C=S	57.3*	/	-12.5	/	/	/
C=C(C)CSCc1nc2ccccc2[nH]1	37.4*	22.1%	54.4	/	-1.0%[46.1 µM]	-4.1%
Nc1ccc(C(=O)OCC(=O)Nc2cc([N+](=O)[O-])ccc2F)cc1	12.2*	/	-9.2	/	/	/
Cc1cc(Nc2ccc(Br)c(C)c2)n2nc(-c3ccco3)nc2n1	/	-0.6%[46.1 µM]	/	?	/	?
CCC(=O)Nc1ccc(-c2nc3ncccc3o2)cc1C	/	4.1%[46.1 µM]	/	-12.6%	19.1%[46.1 µM]	-10.2%
C=CCc1ccccc1OCC(O)CN1C(=O)c2ccccc2C1=O (centres undefined)	1.2	5.8%	-2.0	-9.4%	0.1%	-6.0%
CCOc1ccc(NC(=O)[C@@H](NC(=O)OCc2ccccc2)[C@@H](C)CC)cc1	-1.4	?	-7.8	-4.4%	-3.4%	4.5%
O=C(Nc1ccccc1C(=O)OCc1cc(=O)n2ccsc2n1)c1ccc(Cl)cc1	/	-13.8%[46.1 µM]	/	-16.9%	/	-10.5%
CCNC(=S)NNC(=O)c1csc(C(C)C)c1	51.2*	3.9%	77.0*	/	?	/
Cc1nn(-c2ccccc2)c(C)c1/C=N/n1cnnc1	-3.7	-3.2%	-12.8	-3.4%	1.1%[46.1 µM]	-1.2%
O=C(/C=C/c1cccc(Cl)c1)c1nc2ccccc2[nH]1	14.2*	?	36.0	/	?	/
O=S1(=O)C=C(Sc2nc3cc(Cl)ccc3o2)c2ccccc21	18.2*	?	39.8	-12.7%	7.94µM*	4.0%
N/C(=N\OC(=O)C12CC3CC(CC(C3)C1)C2)c1ccccc1	3.9	?	21.3	/	?	/
Cc1ccc(-c2noc(C3CCCN(C(=O)c4cccc(F)c4)C3)n2)cc1 (centres undefined)	21.9*	/	19.3	/	/	/
CC(C)c1ccc(OCC(=O)NC2=NCCS2)cc1	68.9*	?	98.2*	-3.1%	24.8%	-20.0%
CCCCCCCNC(=O)C1(CC2CC(c3cccc(Br)c3)=NO2)CCN(C(=O)Cc2ccc(F)cc2)CC1 (centres undefined)	/	/	/	-1.4%	/	-29.6%
O=C1/C(=C\c2ccc(Cl)c(Cl)c2)CN(C(=O)CCN2CCOCC2)C/C1=C/c1ccc(Cl)c(Cl)c1	/	?	/	?	?	11.2µM*
SMILES	CHX counter	Lassa entry inh	Shiga inhibitor	Vaccinia mCherry	MARV entry inh	Vaccinia Venus
CN(CCC#N)C(=O)COC(=O)c1c2c(nc3ccccc13)/C(=C/c1ccco1)CC2	38.4*	0.1%	23.5	-6.2%	-0.3%	-16.0%
CCNC(=O)N1CCC(n2nccc2NC(=O)CCOc2ccccc2)CC1	-2.2	/	-2.2	/	/	/
c1ccc(C2=NNC(=NC3CC3)SC2)cc1	15.5*	8.2µM*	31.9	i	?	-8.0%
CC(=O)Nc1cccc(Oc2nc(-c3ccccn3)nc3ccccc23)c1	14.6*	2.7%	35.6	?	?	-20.4%[7.34 µM]
O=C(O)CSc1nnc(COc2ccccc2)n1-c1ccccc1	-2.2	/	-0.7	/	/	/
CC(C)CC(=O)Nc1nnc(S(=O)(=O)N(C)Cc2ccc(Cl)cc2)s1	/	3.4%[46.1 µM]	/	-10.4%	/	-6.9%
O=c1[nH]c(=S)[nH]c(O)c1N=Nc1ccc(SC(F)F)cc1	32.8*	3.98µM*	25.2	-16.6%	?	-3.8%
O=c1c2ccccc2[nH]c(=S)n1Cc1ccccc1	-1.2	-1.3%[46.1 µM]	/	i	21.4%[46.1 µM]	-12.2%
CCOC(=O)c1cc(OC(=O)c2cc(OC)c(OC)c(OC)c2)n(-c2ccccc2)n1	/	0.7%[46.1 µM]	/	-3.2%	11.7%[46.1 µM]	-2.6%
CCOc1ccc(C(C)=O)cc1COC(=O)c1cc([N+](=O)[O-])ccc1N1CCOCC1	/	-1.1%	/	-3.5%	?	-18.5%
Cc1ccc(OC(=O)c2ccc(S(=O)(=O)N(C)C)cc2)c(-n2nc3ccccc3n2)c1	34.0*	-13.0%	80.7*	/	-12.4%	/
COc1cccc(Cn2c(CNC(=O)CCc3ccccc3)nc3cccnc32)c1	/	?	/	-8.2%	/	-5.5%
CC(=O)NCCNC(=O)c1cnn(-c2nccc(-c3cc(C)sc3C)n2)c1C	/	/	/	-4.2%	/	-7.3%
COc1cc2c(cc1OC)CN(C(=O)c1cc(S(=O)(=O)N3CCOCC3)ccc1C)CC2	/	22.3%	/	i	1.6%	-13.6%
O=C(/C=C/c1ccccc1Cl)Nn1cnc2ccccc2c1=O	-0.8	6.5%	-7.4	/	22.7%	/
COc1ccc(N2CCN(CCCNC(=O)c3ccc4nc(CCc5ccccc5)oc4c3)CC2)cc1	/	10µM*	/	?	/	?
Cc1cc(C(=O)NNC(=O)/C=C/c2ccco2)c(C)o1	/	18.6%	/	-14.9%	3.6%	-12.2%
CCOC(=O)c1sc(NC(C)=O)nc1C	-1.0	-14.9%	-13.8	-4.0%	?	5.1%
CCCN1C(=O)S/C(=C\c2ccc(N3CCOCC3)cc2C)C1=O	33.9*	/	63.7*	/	4.9%	/
Cc1cc(C)n(CCC(=O)NCC2Cc3cc(Cl)cc(-c4cnccn4)c3O2)n1 (centres undefined)	/	/	/	-3.4%	/	-15.2%
CC(=O)N/C(=C/c1ccccc1)c1ccncc1	/	/	/	11.9%	/	-11.9%
CCOC(=O)NC(C(Cl)(Cl)Cl)S(=O)(=O)c1ccccc1 (centres undefined)	17.7*	?	49.8*	i	?	-5.5%
Cc1ccc(-c2nc3ncccc3o2)cc1N	48.9*	/	62.1*	/	/	/
CN(C)CCN(Cc1ccccc1)C(c1ccnc2ccccc12)c1nnnn1-c1ccc2c(c1)OCCO2 (centres undefined)	/	/	/	-11.5%	/	-15.5%
